Assay outcomes: PubChem BioAssay, National Center for Advancing Translational Sciences (NCATS)
The entries come from a sample that favours hits as a whole.
Pf Dd2 inh: qHTS Primary assay for Inhibitors of Plasmodium falciparum Dd2 growth in vitro; AID 1347417, 2020; Potency, µM (titrated, usually from 28.9 µM), most hits filed as inhibitors; P. falciparum Dd2 growth, SYBR Green, 72 h; actives 4.3% (n = 120,000); active = well fitted inhibition curve with a large enough effect; note: nearly all actives have a fitted effect of over 65% in size
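Readout: SYBR Green fluorescence, 485 nm excitation, 535 nm emission, after ~16 h lysis at 37C. Before that, Dd2-infected red cells (2.5% hematocrit) grew 72 h with compound, 29 uM top final concentration.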
Large screens that a line does not name were inactive; ! = not confirmed by another sample.

Cc1ccc(-c2nccn3cc(C(=O)N4CCN(C5CCN(C)CC5)CC4)nc23)cc1	none
COCCN1CCCN(C(=O)c2cc(C)ccc2C)c2ccccc21	Pf Dd2 inh 10µM
O=C(c1cccc2nccnc12)N1CCC2(CC1)CC(N1CCCC1)CCO2 (stereo not drawn)	none
COc1ccc2c(c1)c(CN1C[C@@H](CO)[C@H](c3nc(C)no3)C1)cn2C	Pf Dd2 inh 10µM
CCCc1cc(N2CCC(N[C@@H]3CCNC3)CC2)nc(C)n1	none
CN1C(=O)CO[C@H](c2ccc(NS(=O)(=O)Cc3ccccc3)cc2)[C@H]1CO	none
C[C@@H]1CN(Cc2nc(C(N)=O)no2)CC[C@@]1(O)C1CCOCC1	none
Cc1cnc(CC2CCN(Cc3ccc(F)cc3F)C2)n1CC1CC1 (stereo not drawn)	none
CCc1ccccc1CN1CCCC12Cc1ccccc1CNC2=O (stereo not drawn)	Pf Dd2 inh 8.91µM
COc1ccc(NC(=O)N2CCCC(c3nc(C4CCOCC4)no3)C2)cc1 (stereo not drawn)	none
Cc1cccc(CNC(=O)CN2CC3CC(C2)[C@H]2CCCC(=O)N2C3)c1 (stereo partly drawn)	none
Cc1cc(Br)ccc1NC(=O)C[C@H]1NC(=O)c2ccccc2NC1=O	none
COCCOC1CCOC2(CCN(C(=O)Cc3ccccc3)CC2)C1 (stereo not drawn)	none
O=C(CCC[C@H]1NC[C@@H]2C[C@H]1CN(Cc1ccccc1)C2)NCCN1CCCCC1	none
CCCCN1C(=O)[C@@H]2C[C@@H](O)CN2C2(CN(C3CCN(C(C)=O)CC3)C2)C1=O	none
CCN(CC)C(=O)N1CCC(Oc2ccc(-c3noc(COC)n3)cc2)C1 (stereo not drawn)	none
Cc1cc(-c2cccc(OC(C)C)c2)cnc1-n1cnnc1	none
COc1ccccc1-c1ccc(CN2CC3CCC(C2)N3c2ccc(C(F)(F)F)cc2)cc1	none
Cc1cccc(C)c1-c1nc(C(=O)NCc2ccsc2)n2ccccc12	Pf Dd2 inh 8.9µM
COCCN1CCN(C[C@@H]2C=C(C)[C@H](Cc3nnc(-c4ccc(N(C)C)cc4)o3)C[C@H]2C(C)C)CC1	Pf Dd2 inh 4µM
O=C(CC1CCCN(c2cnn(CC3CC3)c(=O)c2)C1)NCCc1cccs1 (stereo not drawn)	none
O=C([C@@H]1C[C@H](F)CN1S(=O)(=O)Cc1cccc(Cl)c1)N1CCCCC1	none
CC(=O)c1ccc(NC(=O)c2nc3ccccc3nc2N2CCCCC2)cc1	none
Cc1noc(C)c1-c1cc2cc(CO)oc2c(NCCN2CCOCC2)n1	none
COCCN1C(=O)CC[C@]2(C(=O)NCc3ccc(F)c(Cl)c3)CCCC[C@@H]12	none
CCc1noc(-c2ccn3c(CNC(=O)c4ccncc4)nnc3c2)n1	none
CN1CC(=O)N(c2ccccc2)Cc2c(NCCc3ccc(Cl)cc3)ncnc21	none
CN(Cc1ccccc1CN1CCCC1)c1nccc(-c2ccccn2)n1	Pf Dd2 inh 3.5µM
CCOC(=O)c1c(S(=O)(=O)N2CCC(C(=O)N3CCN(c4ccccc4F)CC3)CC2)c(C)n(C)c1C	none
NS(=O)(=O)CCCC(=O)N1CCC(Cc2cccc(C(=O)O)c2)C1 (stereo not drawn)	none
O=C1N(CCc2ccccc2)c2ccccc2C12CCN([S+](=O)([O-])c1cccs1)C2 (stereo not drawn)	Pf Dd2 inh 7.9µM!
COC(=O)[C@@H]1Cc2c([nH]c3ccccc23)[C@H]2C[C@@H](NCCO)C[C@@H](c3ccc(F)cc3)N21	none
COc1cccc(Cn2nnc(C(=O)Nc3cc(C)ccc3C)c2N)c1	none
Fc1ccc(CN2C[C@@H](F)[C@@H](OCc3nc4ccccc4o3)C2)cc1	none
Cc1cc2[nH]c(=O)c(=O)[nH]c2cc1S(=O)(=O)N1CCN(c2cccc(C)c2C)CC1	Pf Dd2 inh 7.9µM
CC1CCN(CCCNC(=O)CN2C(=O)CSc3ccc(S(=O)(=O)N4CCOCC4)cc32)CC1	none
COc1ccc(CN2C[C@@H](CO)[C@H](c3nc(C)no3)C2)cc1OC	none
O=c1[nH]c(C2CCN(Cc3ccc(-c4cccnc4)cc3)CC2)nc2ccc(F)cc12	Pf Dd2 inh 4.5µM!
CSCC(=O)N[C@H]1CCN2C(=O)c3ccc(Cl)cc3NC(=O)[C@H]12	none
CCN1c2cc(C(=O)NCc3ccc(F)cc3Cl)ccc2C(=O)N2CCCCC21 (stereo not drawn)	none
COc1ccc(N2C(=O)CSC23CCN(C(=O)Nc2ccc(F)cc2F)CC3)cc1	none
COc1cccc(NC(=O)N2CCC[C@@H](O)[C@H](NC(=O)c3ccc(OCCN4CCCC4)cc3)C2)c1	none
COc1cccc(C2CNC(=O)c3nc(-c4ccc(C(=O)N(C)C)o4)[nH]c3C2)c1 (stereo not drawn)	none
Cc1ccc(CC(=O)N2[C@@H]3CC[C@H]2CC(NC(=O)c2ccncc2)C3)cc1 (stereo partly drawn)	none
N#Cc1ccc(C(=O)N2CCCCCNC(=O)CC2c2ccccc2)cc1 (stereo not drawn)	none
CCC(C(=O)NC1CCCCC1)n1c(SCc2cccc(C)c2)nc2ccncc21 (stereo not drawn)	none
CCS(=O)(=O)NCc1cccnc1Oc1cccc(C(F)(F)F)c1	none
CC1=C(c2ccc(C)c(C)c2)S(=O)(=O)N=C1N1CCC(C(=O)NCc2ccccc2C)CC1	none
Cc1cccc2ncc(C(=O)N3CC[C@H](CO)[C@@H](O)C3)c(=O)n12	none
Cc1ccc(-c2cc(O)c3c(c2)CNCCO3)cc1	none
CCc1cccc(CC)c1NC(=O)C1CCC(CNS(=O)(=O)c2cccc3nsnc23)CC1 (stereo not drawn)	Pf Dd2 inh 3.2µM
O=S(=O)(Nc1nc2n(n1)C(c1ccc(F)cc1)C=C(c1ccccc1)N2)c1ccc(Cl)cc1 (stereo not drawn)	none
O=C(NCc1cc2n(n1)CCNC2)c1cc2c(s1)CCCCC2	none
CCc1nc(-c2c3n(c(=O)n(CC(=O)Nc4cccc(Cl)c4)c2=O)CCCCC3)no1	none
O=C(COc1ccc(Cl)cc1Cl)N1CCC(N2CCOC2=O)CC1	none
COc1ccc2nc(N(Cc3cccnc3)C(=O)CCc3ccccc3)sc2c1	Pf Dd2 inh 1µM
CC1=C[C@@H](CNC(=O)CCCC(=O)O)[C@H](C(C)C)C[C@H]1Cc1nc2ccc(Cl)cc2[nH]1	none
Cc1ccc(-c2ccc(C=O)cc2)cc1Cl	none
COCCc1nncn1C1CCN(C(=O)c2ccc(OC)cc2)CC1	none
COc1ccc(Cl)cc1-c1nc(C2CC(=O)N(c3ccc(F)cc3)C2)no1 (stereo not drawn)	Pf Dd2 inh 11µM
CC(C)c1ccc(Nc2c(-c3ccccn3)nc3ccccn23)cc1	Pf Dd2 inh 4.5µM
O=C(CCc1ccccc1)N1CCC[C@H]1c1nc(-c2ccccc2)no1	none
CC1=C[C@@H](CN)[C@H](C(C)C)C[C@H]1Cc1nc2ccc(Cl)cc2[nH]1	Pf Dd2 inh 11µM
Cc1cccc(N2CCN(C(=O)CCc3c(C)nc4c(c3C)c(=O)n(C)c(=O)n4C)CC2)c1C	none
Cc1cccc(NC(=O)Cn2c(=O)c(-c3noc(C)n3)c3n(c2=O)CCCC3)c1	none
CCOC(=O)c1cnc2c(C)cc(C)cc2c1Nc1ccccc1OCC	none
CCOC(=O)c1c(S(=O)(=O)N2CCCC(C(=O)N3CCN(c4cc(C)ccc4C)CC3)C2)c(C)n(C)c1C (stereo not drawn)	Pf Dd2 inh 1µM
CCc1nc2c(c(-c3ccc(Cl)cc3)n1)CCN(Cc1ccccc1)CC2	none
Cc1cnc(C2CC2)n1C1CCCN(C(=O)CC(C)C)C1 (stereo not drawn)	none
Cc1cccc(N2CCN(c3nccc(-c4ccccn4)n3)CC2)n1	none
